Measured values taken from PubChem BioAssay (NCATS).
Records with an inconclusive call do not appear. Values without a mark were called inactive. Activity calls are given as the source filed them. Calls come from the whole dose curve; as a rule, active = well fitted inhibition curve with a large enough effect in the repeat runs; inconclusive = weak or mixed curves; inactive = no such curve, though single readings can be large or run the other way.

Each compound was assayed against Cytochrome P450 2C9 (Homo sapiens) (UniProt P11712) (assay: Cytochrome P450 family 2 subfamily C member 9 (CYP2C9) small molecule antagonists: luciferase biochemical (cell-free) qHTS assay (AID 1645842; note: nearly all actives have a fitted effect of over 55% in size)). Conditions: P450-Glo CYP2C9 enzyme assay, luciferin luminescence; series mostly up to 57.4 µM; activity change, negative = inhibition: at the top concentration.
Outline: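 Luminescence, after 20 min with luciferin detection reagent, reflected CYP2C9 turnover during a 1 h NADPH-driven reaction at 37C. Enzyme-substrate mix contained 0.4% bovine serum albumin and was preincubated with compound 10 min at room temperature.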
% is set by controls: 0 for no effect and ±100 for the full control effect; potency is the fitted concentration of half-maximal effect.

Cytochrome P450 2C9 (Homo sapiens), sequence (P11712 whole entry, looked up): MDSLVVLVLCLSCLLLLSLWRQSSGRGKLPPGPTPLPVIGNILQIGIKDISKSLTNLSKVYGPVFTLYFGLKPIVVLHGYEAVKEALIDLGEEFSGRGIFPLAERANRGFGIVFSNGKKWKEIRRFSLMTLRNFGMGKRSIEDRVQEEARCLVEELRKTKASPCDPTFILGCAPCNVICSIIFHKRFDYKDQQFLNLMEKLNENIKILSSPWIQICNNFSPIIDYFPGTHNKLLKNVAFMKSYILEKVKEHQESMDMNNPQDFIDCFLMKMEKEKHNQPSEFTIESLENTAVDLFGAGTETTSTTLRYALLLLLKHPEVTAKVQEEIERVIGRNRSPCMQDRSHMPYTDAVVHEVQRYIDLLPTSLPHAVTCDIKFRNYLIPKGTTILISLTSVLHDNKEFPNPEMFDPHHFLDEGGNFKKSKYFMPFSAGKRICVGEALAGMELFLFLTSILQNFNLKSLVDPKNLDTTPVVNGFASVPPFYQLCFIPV

| SMILES | Potency | activity change, negative = inhibition [%] |
| --- | --- | --- |
| O=C(CSc1nc2ccccc2n1Cc1cccc(Cl)c1)N1CCN(c2ccc(F)cc2)CC1 | 3.38 µM (active) | – |
| Cc1ccc2ccc(C(Nc3ccccn3)c3ccccc3)c(O)c2n1 (stereo not given) | 2.68 µM (active) | – |
| Cc1cccc(N2CCN(C(=O)CCC(=O)NNc3nc4ccccc4c4nc(C)nn34)CC2C)c1 (stereo not given) | 9.52 µM (active) | – |
| Cc1cccc(Cc2c(C)nc3c(-c4ccccc4)c(C)[nH]n3c2=O)c1 | – | -11.2 |
| CC1=C(C(=O)Nc2nnc(C(F)(F)F)s2)C(c2ccccc2Cl)N=C(Nc2nc3ccccc3o2)N1 (stereo not given) | 10.7 µM (active) | – |
| CCC(Sc1nc2nccnc2c(=O)n1Cc1ccc(C)cc1)C(=O)NC1CCCCC1 (stereo not given) | 9.52 µM (active) | – |
| COc1ccc(OCC(=O)Nc2cc(-c3nc4ccccc4s3)ccc2C)cc1 | 0.379 µM (active) | – |
| CCN(CC)C(=O)[C@]1(c2ccccc2)C[C@H]1CN | – | -10.7 |
| COc1ccccc1NC(=O)CSc1nc(-c2ccc(C(C)(C)C)cc2)c(C#N)c(=O)[nH]1 | 0.756 µM (active) | – |
| CCOc1ccc(C(=O)NCCS(=O)(=O)N2CCN(c3ccccc3F)CC2)cc1OCC | 2.13 µM (active) | – |
| CC(C)(C)c1ccc(-c2nc(SCC(=O)Nc3ccc(Cl)cc3)[nH]c(=O)c2C#N)cc1 | 3.01 µM (active) | – |
| Oc1c(C(Nc2ccccn2)c2ccccc2F)ccc2cccnc12 (stereo not given) | 19 µM (active) | – |
| CC1=C(C(=O)Nc2cccc(-c3nn[nH]n3)c2)C(c2ccccc2Cl)N=C(Nc2nc3ccccc3o2)N1 (stereo not given) | 0.536 µM (active) | – |
| COc1ccc(Cl)cc1NC(=O)CN1C(=O)CSc2ccc(S(=O)(=O)N3CCCC3)cc21 | 0.756 µM (active) | – |
| COc1ccc(NC(=O)c2cnc[nH]2)cc1S(=O)(=O)Nc1ccc(Br)cc1 | 10.7 µM (active) | – |
